In PubChem BioAssay (EPA / NIEHS):
Several values for one entry are separate records, joined by “and”; a condition that tells them apart may be missing. Equal entries are not always repeated. Results filed as inconclusive are left out. Where a structure was tested more than once in an assay, its records may differ in their call. Activity calls are given as the source filed them. How the source made its calls, unless noted: active means hit-call score of the fitted dose curve at least 0.9, where 1 is the maximum; inactive means score below 0.9.

Assays:
[1] = CCTE_Shafer_MEA_dev_mutual_information_norm: CCTE's Neural Network Formation Assay for Mutual Information Normalization, Shafer Lab (AID 2284091);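 on AC50: mutual information between electrodes summarised as area under curve across four recording days; potency is for a decrease in mutual information relative to DMSO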
Procedure, shortened: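 Exposure of primary rat cortical neurons began at plating and ran to DIV 12, with full media and treatment renewal after DIV 5 and 9 recordings. Mutual information AUC (DIV 5–12) was analysed for loss versus DMSO.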

[2] = CCTE_Shafer_MEA_dev_correlation_coefficient_mean: CCTE's Neural Network Formation Assay for Mean Correlation Coefficient, Shafer Lab (AID 2284093);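 on AC50: well mean pairwise spike train correlation integrated as AUC over recording days 5 to 12; potency fitted for loss of correlation relative to DMSO vehicle wells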
Procedure, shortened: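 Rat cortical cultures, 1.5 x 10^5 cells/well, dosed from day 0 for 12 days. Spontaneous spikes recorded DIV 5/7/9/12; electrode-pair correlation coefficients averaged, AUC taken. Fit in loss direction vs DMSO.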

[3] = IUF_NPC1b_proliferation_BrdU_72hr: Leibniz Research Institute for Environmental Medicine (IUF) 72-hour Neural Progenitor Cell Bromodeoxyuridine (BrdU) Proliferation Assay (NPC1b) (AID 2284207)
Procedure, shortened: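 Neural progenitor spheres of human fetal origin are treated for three days; BrdU added for the last 16 h is quantified by luminescence ELISA, with DMSO as baseline and EGF/FGF omission as positive control.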

[4] = IUF_NPC1a_proliferation_area_72hr: Leibniz Research Institute for Environmental Medicine (IUF) 72-hour Neural Progenitor Cell Proliferation Area Assay (NPC1a) (AID 2284208)
Procedure, shortened: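 Read-out: increase in sphere area over 72 h by automated phase-contrast imaging, fitted in positive direction versus DMSO baseline. One hNPC sphere (0.25-0.35 mm) per well in EGF/FGF medium; growth-factor withdrawal served as positive control.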

[5] = IUF_NPC1_viability_72hr: Viability Assessment at 72 hours in the Leibniz Research Institute for Environmental Medicine (IUF) Neural Progenitor Cell Proliferation Assay (NPC1) (AID 2284209)
Procedure, shortened: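 Spheres of primary human neural progenitors were plated singly in proliferation medium and treated for 72 h. Mitochondrial reduction of resazurin was then measured by fluorescence and analysed against DMSO controls.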

[6] = CCTE_Mundy_HCI_Cortical_Synap_Neur_Matur_NeuriteSpotCountPerNeuriteLength: CCTE's Synaptogenesis and Neurite Maturation Assay in rat cortical cells for Neurite Spot Count per Neurite Length, Mundy Lab (AID 2284210)
Procedure, shortened: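 Neurite-associated synapse density (synaptophysin puncta per unit neurite length) is measured by fluorescence high-content imaging in rat cortical cultures treated from DIV 7 and fixed at DIV 12, with DMSO as negative control.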

[7] = CCTE_Mundy_HCI_Cortical_Synap_Neur_Matur_BPCount: CCTE's Synaptogenesis and Neurite Maturation Assay in rat cortical cells for Branch Point Count, Mundy Lab (AID 2284211)
Procedure, shortened: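 HCI read-out of branch points from MAP2/synaptophysin/Hoechst immunofluorescence; rat cortical cultures, AraC DIV 5, dosing DIV 7, fixed DIV 12; fit in positive direction vs DMSO baseline.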

[8] = CCTE_Mundy_HCI_Cortical_NOG_NeuriteCount: CCTE's Neurite Outgrowth Assay in rat cortical cells for Neurite Count, Mundy Lab (AID 2284212);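 further: cells fixed about two days after chemical exposure began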
Procedure, shortened: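 Rat cortical primary cells; compound added 2 h post-plating, 1/10 dilution of working solution. Anti-betaIII-tubulin/AF488 ICC; ArrayScan neurite count vs DMSO.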

[9] = CCTE_Mundy_HCI_Cortical_NOG_NeuriteLength: CCTE's Neurite Outgrowth Assay in rat cortical cells for Neurite Length, Mundy Lab (AID 2284213);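 on AC50: neurites imaged about 48 to 50 h after chemical exposure began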
Procedure, shortened: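 First, rat primary cortical cells were plated and, 2 h later, given test chemical as a 1/10 dilution. Finally, βIII-tubulin immunostaining enabled automated imaging of neurite length.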

[10] = CCTE_Mundy_HCI_Cortical_Synap_Neur_Matur_NeuriteLength: CCTE's Synaptogenesis and Neurite Maturation Assay in rat cortical cells for Neurite Length, Mundy Lab (AID 2284214)
Procedure, shortened: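 Cultures of rat primary cortical cells received chemical at DIV 7 and were fixed at DIV 12, after glial arrest with AraC at DIV 5. Neurite length was measured by automated imaging of MAP2 immunofluorescence.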

[11] = CCTE_Mundy_HCI_Cortical_Synap_Neur_Matur_NeuriteSpotCountPerNeuron: CCTE's Synaptogenesis and Neurite Maturation Assay in rat cortical cells for Neurite Spot Count per Neuron Count, Mundy Lab (AID 2284215)
Procedure, shortened: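 Rat primary cortical cells received AraC at DIV 5, then chemicals with a media change at DIV 7, and were fixed at DIV 12. Synaptophysin puncta on MAP2-stained neurites per neuron were counted by high-content imaging, fitted relative to DMSO.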

[12] = CCTE_Mundy_HCI_Cortical_Synap_Neur_Matur_SynapseCount: CCTE's Synaptogenesis and Neurite Maturation Assay in rat cortical cells for Synapse Count, Mundy Lab (AID 2284218)
Procedure, shortened: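 Cells were plated, allowed 2 hr to attach, treated with AraC at DIV 5, then exposed to chemicals from DIV 7 until DIV 12. After fixation and MAP2/synaptophysin immunolabelling, synapses per neuron were quantified by automated imaging against DMSO.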

[13] = CCTE_Mundy_HCI_Cortical_Synap_Neur_Matur_CellBodySpotCount: CCTE's Synaptogenesis and Neurite Maturation Assay in rat cortical cells for Cell Body Spot Count, Mundy Lab (AID 2284223)
Procedure, shortened: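 Rat primary cortical cultures received AraC at DIV 5 to arrest glia, were dosed with chemical at DIV 7 with media change, and were fixed at DIV 12 (288.33 h). Synaptophysin puncta on MAP2-positive cell bodies per neuron were counted by high-content imaging versus DMSO.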

[14] = CCTE_Mundy_HCI_hNP1_Pro_ResponderAvgInten: CCTE's Proliferation Assay in human neuroprogenitor cells, Mundy Lab (AID 2284224; active means hit-call score of the fitted dose curve at least 0.9, where 1 is the maximum;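 further: human neural progenitor cells hNP1 derived from WA09 embryonic stem cells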)
Procedure, shortened: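 Human neuroprogenitors (hNP1, WA09 lineage) receive test chemical after 40 to 44 hours of attachment. A four-hour BrdU pulse begins twenty hours later, followed by fixation and high content imaging; signal is referenced to DMSO controls.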

[15] = UKN2_HCS_IMR90_neural_migration: University of Konstanz (UKN) Leist Lab Neural Crest Cell Migration Assay in human induced IMR90 Pluripotent Stem Cells (UKN2) (AID 2284204); settings: actives raise or lower the signal
Procedure, shortened: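 Using a 96-well stopper format with PLO/laminin/fibronectin coating, neural crest cells from iPSC migrate in cytokine-supplemented N2-S medium; after 24 h, chemicals are applied for a further 24 h, then cells are imaged after dye staining.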

[16] = UKN4_HCS_LUHMES_neurite_outgrowth: University of Konstanz (UKN) Leist Lab Neurite Outgrowth Assay in human LUHMES cells (UKN4) (AID 2284206); settings: actives raise or lower the signal
Procedure, shortened: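 Human LUHMES cells were differentiated for two days, replated and treated with chemicals for 24 h. Neurite outgrowth was quantified as calcein-stained neurite area by HCS imaging, fitted bidirectionally relative to DMSO.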

[17] = TAMU_PeakParms_SingleDonor1434_Chronotropy: Texas A&M University (TAMU) 1.5-hr Human Induced Pluripotent Stem Cell (iPSC)-derived Cardiomyocytes Calcium (Ca+2) Flux Assay for Cardiotoxicity: Chronotropy (changes in peak frequency) (AID 2284217); settings: actives raise or lower the signal
Procedure, shortened: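 iPSC-CMs, donor 1434; 4 conc (0.2–100 uM), 0.5% v/v DMSO, 90 min, 37C/5% CO2; Ca2+ flux fluorescence → peak.freq.avg; peak.freq.avg = 0 dropped; bidirectional fit vs DMSO; EC05 POD.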

[18] = CCTE_Mundy_HCI_hN2_NOG_NeuriteCount: CCTE's Neurite Outgrowth Assay in human hN2 cells for Neurite Count, Mundy Lab (AID 2284219; active means hit-call score of the fitted dose curve at least 0.9, where 1 is the maximum)
Procedure, shortened: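 In this morphology assay, hNP1-derived neurons received test chemical 2 h post-plating and were fixed two days later in warm paraformaldehyde/sucrose containing Hoechst 33342. Neurites, labelled by rabbit anti-βIII-tubulin (1:800) and Alexa Fluor-488 (1:500), were counted automatically.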

[19] = CCTE_Mundy_HCI_hN2_NOG_NeuriteLength: CCTE's Neurite Outgrowth Assay in human hN2 cells for Neurite Length, Mundy Lab (AID 2284220; active means hit-call score of the fitted dose curve at least 0.9, where 1 is the maximum)
Procedure, shortened: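 Using βIII-tubulin immunofluorescence and Hoechst nuclear counterstain, this component quantifies neurite length in hNP1-derived neurons.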

Measured: AC50

CSC1=N[C@@](C)(c2ccccc2)C(=O)N1Nc1ccccc1
not listed: [15] | [16] | [17] | [18] | [19]
inactive: all other assays above

CCOP(=O)(OCC)Oc1cc(C)nc(C(C)C)n1
not listed: [16] | [17] | [18] | [19]
inactive: all other assays above

COP(=O)(OC)OC(Br)C(Cl)(Cl)Br (configuration not stated)
active: [1] 4.85 µM and 13 µM | [2] 8.49 µM and 16 µM | [15] 25.4 µM | [3] 50.1 µM | [4] 26.6 µM | [7] 50 µM and 27.8 µM | [8] 31.5 µM and 30.7 µM | [9] 29.4 µM and 20.6 µM | [10] 32.5 µM and 41.6 µM | [11] 50 µM and 10.7 µM | [12] 23.2 µM and 9.92 µM | [13] 9.92 µM | [14] 14 µM and 16.7 µM
inactive: [5] | [6] | [13]

CCOP(=O)(NC(C)C)Oc1ccc(SC)c(C)c1 (configuration not stated)
inactive: [1] | [2] | [15] | [4] | [5] | [6] | [7] | [8] | [9] | [10] | [11] | [12] | [13] | [14]
active: [1] 36.3 µM | [2] 90.9 µM | [3] 27.9 µM

CC[C@H](C)[C@H]1O[C@]2(C=C[C@@H]1C)C[C@@H]1C[C@@H](C/C=C(\C)[C@@H](O[C@H]3C[C@H](OC)[C@@H](O[C@H]4C[C@H](OC)[C@@H](NC)[C@H](C)O4)[C@H](C)O3)[C@@H](C)/C=C/C=C3\CO[C@@H]4[C@H](O)C(C)=C[C@@H](C(=O)O1)[C@]34O)O2
active: [1] 0.981 nM and 1.87 nM | [2] 318 nM and 15.9 nM | [15] 4.54 µM and 1.96 µM | [16] 1.79 µM | [3] 25 µM and 1.71 µM | [4] 5.17 µM and 2.01 µM | [5] 6.92 µM and 2.51 µM | [6] 587 nM and 1 µM | [7] 428 nM and 668 nM | [8] 1.47 µM and 1.53 µM | [9] 1.24 µM and 1.58 µM | [10] 387 nM and 828 nM | [11] 441 nM and 565 nM | [12] 522 nM and 658 nM | [13] 1.12 µM and 1.1 µM
inactive: [14]

C=C(C)[C@H]1Cc2c(ccc3c2O[C@@H]2COc4cc(OC)c(OC)cc4[C@@H]2C3=O)O1
inactive: [3] | [5] | [17]
active: [1] 0.00709 µM | [2] 14.5 nM and 16.1 nM | [3] 0.0427 µM | [4] 756 nM and 41.6 nM | [5] 329 nM | [8] 53 nM | [9] 25.3 nM

CC1=NNC(=O)N(/N=C/c2cccnc2)C1
not listed: [14] | [15] | [16] | [17] | [18] | [19]
inactive: all other assays above

COP(=O)(NC(C)=O)SC (configuration not stated)
inactive: [1] | [2] | [3] | [4] | [5] | [6] | [7] | [8] | [9] | [10] | [11] | [12] | [18] | [19] | [13]
active: [1] 15 µM
